Screens (PubChem)
Only some compounds are listed: those with a hit (about 11% of all), similar ones and a draw of the others.
HTT ATP protect: cytoprotection in Huntington HTT-Q103 PC12 cell model; PC12 HTT-Q103 induced, cytoprotection, ATP luminescence, 40 h; Potency, µM (highest dose often 56.4 µM), for the others: cytoprotection (ATP increase), hits mostly activators; actives 0.14% (n = 230,000); AID 1471; also: potency is read from the fitted curve at half-maximal effect; % of control where 0% means no effect; nearly all actives have a fitted effect of over 45% in size
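ATP quantification (ATPlite) reports survival of PC12 cells in which tebufenozide, 100 nM final, switches on Htt exon 1 with 103 glutamines linked to GFP; compounds are titrated.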
ALDH1A1 block: blocks purified human ALDH1A1 activity | Purified ALDH1A1, NADH fluorescence, propionaldehyde substrate | Potency, µM (doses to about 75.3 µM), for the others: at the highest dose activity, negative = inhibition, usual class: inhibitors | actives 7.3% (n = 220,000) | AID 1030; active = well fitted inhibition curve with a large enough effect, not every such curve was filed as active; inconclusive = small, poorly fitted or top-dose-only effect, or another doubt; inactive = no such curve, though single readings can be large or run the other way;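 also: potency is read from the fitted curve at half-maximal effect; plate controls were no enzyme wells and a reference inhibitor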
GoLoco inh red: inhibitors of human Gai1-RGS12 GoLoco interaction (red fluorophore). P63096. Gai1:RGS12 GoLoco peptide FP, rhodamine, 10 min. Potency, µM (doses to about 61.6 µM), for inactives: at the top dose activity, negative = inhibition, hits mostly inhibitors. actives 0.44% (n = 230,000). AID 880; active = well fitted inhibition curve with a large enough effect, not every such curve was filed as active; inactive = no such curve, though single readings can be large or run the other way; also: potency is read from the fitted curve at half-maximal effect; % is scaled to controls: 0 for no effect and ±100 for the full control effect; nearly all actives have a fitted effect of over 30% in size
Target sequence (P63096 whole entry, looked up): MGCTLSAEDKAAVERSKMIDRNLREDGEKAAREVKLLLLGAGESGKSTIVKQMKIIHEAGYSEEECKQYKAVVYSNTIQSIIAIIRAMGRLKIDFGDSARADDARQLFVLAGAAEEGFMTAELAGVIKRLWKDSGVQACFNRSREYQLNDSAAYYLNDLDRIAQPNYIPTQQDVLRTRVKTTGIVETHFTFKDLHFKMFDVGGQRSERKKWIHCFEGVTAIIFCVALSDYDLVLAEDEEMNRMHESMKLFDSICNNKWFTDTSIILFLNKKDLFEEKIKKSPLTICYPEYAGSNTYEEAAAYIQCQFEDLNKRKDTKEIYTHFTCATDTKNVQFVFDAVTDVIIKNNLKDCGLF
HTT aggregate: inhibitors of mutant huntingtin aggregate formation in PC12 cells; PC12 HttQ103-GFP aggregates, Acumen cytometry, 40 h; Potency, µM (titrated, usually from 46.1 µM), for inactives: at the highest dose activity change, negative = inhibition, hits mostly inhibitors; actives 1.1% (n = 220,000); also: potency is read from the fitted curve at half-maximal effect; % is scaled to controls: 0 for no effect and ±100 for the full control effect; nearly all actives have a fitted effect of over 60% in size
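Multiplexed with ATP-based cell death, this channel scores GFP aggregates in PC12 cells expressing inducible HTTex1-Q103-GFP. Induction used 100 nM tebufenozide; compounds were tested in concentration series.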
HPGD block: inhibitors of human 15-hydroxyprostaglandin dehydrogenase (HPGD). P15428. purified HPGD, NADH fluorescence kinetic, PGE2 substrate. Potency, µM, inactives show top-dose activity change, negative = inhibition, most hits filed as inhibitors. actives 4.3% (n = 150,000); active = well fitted inhibition curve with a large enough effect, not every such curve was filed as active; inconclusive = small, poorly fitted or top-dose-only effect, or another doubt; inactive = no such curve, though single readings can be large or run the other way; also: potency is read from the fitted curve at half-maximal effect; % is scaled to controls: 0 for no effect and ±100 for the full control effect
Target sequence (P15428 whole entry, looked up): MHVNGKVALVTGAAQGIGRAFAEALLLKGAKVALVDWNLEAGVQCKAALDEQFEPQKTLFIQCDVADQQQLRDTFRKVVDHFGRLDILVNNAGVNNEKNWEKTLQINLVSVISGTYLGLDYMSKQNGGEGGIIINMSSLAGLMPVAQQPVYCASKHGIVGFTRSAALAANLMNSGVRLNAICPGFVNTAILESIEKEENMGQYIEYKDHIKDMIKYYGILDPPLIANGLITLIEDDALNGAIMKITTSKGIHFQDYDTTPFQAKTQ
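NADH formation kinetics: reaction with 30 uM PGE2 and 1 mM NAD+ (final), 20 nM enzyme, Tris-HCl pH 8 with Tween 20, after 15 min compound preincubation at room temperature. Fluorescence change, last versus first of five reads.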
PNC inhibitor: inhibitors of perinucleolar compartment assembly. actives 3.1% (n = 140,000). activity change (PNC), negative = inhibition, % at 10 µM. PC3M PTB-GFP, PNC prevalence imaging, 16 h; stronger effect = lower value;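 active = readout at or below -70, meaning at least 70% loss of cells showing the perinucleolar compartment, a nuclear body marking cancer cells; inconclusive = readout between -30 and a set limit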;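 also: plate controls were DMSO wells for no effect and camptothecin positive control wells for full effect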
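Compounds are pinned in duplicate onto adhered PC3M cells stably expressing GFP-tagged PTB and incubated 16 h at 37 C. Cells are then fixed, nuclei stained with Hoechst, and PNC-positive cells counted.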
Active calls of the source: *; ? = inconclusive; / = no result given; [ ] = another dose, or the depositor's remark. Unless noted, calls follow the shape of the dose curve; as a rule, active = well fitted curve in the direction sought with a large enough effect; inconclusive = small, poorly fitted or top-dose-only effect, or another doubt; inactive = no such curve, though single readings can be large; an effect the other way counts as inactive or inconclusive.

SMILES	HTT ATP protect	ALDH1A1 block	GoLoco inh red	HTT aggregate	HPGD block	PNC inhibitor
O=C(CSc1nnnn1C1CCCC1)Nc1cccc(NC(=O)c2ccco2)c1	-21%[10 µM]	?	5%	-3%	-6%	7
Cc1cc(Cl)cc(Cl)c1OCC(=O)NCc1ccco1	-29%	?	-9%	29%	25µM*	26
O=C(CCc1ccccc1)NCCSCc1c(F)cccc1Cl	-8%[10 µM]	-5%	5%	8%	5µM*	?
Cc1cc(F)ccc1OC1C=CC(c2ccc3c(c2)OCO3)OC1CO (stereo not given)	-12%[10 µM]	0%[13.5 µM]	/	/	/	/
COCCCNC(=O)C1CCCN(S(=O)(=O)c2ccc(C)cc2)C1 (stereo not given)	-1%[10 µM]	0%	-9%	-10%	-16%	-100*
CCOC(=O)C1(Cc2cccc(Cl)c2)CCCN(C(=O)C2CC2)C1 (stereo not given)	8%[10 µM]	1%	7%	-2%[9.22 µM]	/	/
N#Cc1c(NC(=O)c2cnn3cccnc23)sc2c1CCCC2	-46%[1.9 µM]	13µM*	6%	19%[9.22 µM]	/	/
COc1ccc(N2CCN(C(=O)C3CC(O)CN3S(=O)(=O)c3ccc([N+](=O)[O-])cc3)CC2)cc1 (stereo not given)	-8%[10 µM]	11%	2%	1%	-2%	36
Cn1c(=O)c2c(ncn2CC(=O)Nc2nnc(Cc3ccccc3)s2)n(C)c1=O	-2%	-2%	4%	-13%	-16%	?
CCOc1ccc(C(=O)Nc2nnc(C(C)C)s2)cc1OCC	-21%	25µM*	8%	20%	28µM*	44
N#Cc1c(NC(=O)C(F)(F)F)sc2c3c(=O)c4ccccc4c(=O)c=3oc3ccccc3c12	-21%[10 µM]	-19%[13.5 µM]	6%[14.2 µM]	/	-18%	/
O=C(c1ccncc1)N1CCC[C@@]2(CCN(Cc3ccncc3)C2)C1	-4%	22µM*	-11%	/	-13%	/
O=C(Nc1ccc(F)cc1)NC1CCN(Cc2nnnn2Cc2ccco2)CC1	6%[10 µM]	18µM*	3%	-8%	2%	33
NC(=O)c1c(NC(=S)Nc2ccc(F)cc2)sc2c1CCCC2	-7%[10 µM]	10µM*	6%	-15%[9.22 µM]	/	/
COc1cc(C(=O)NC(=S)Nc2ccc([N+](=O)[O-])cc2C)cc(OC)c1OC	8%[10 µM]	13µM*	0%	24%	-7%	-25
O=C(CSc1nnc(-c2cccs2)n1-c1ccccc1)N1CCCC1	-7%	?	5%	-2%	25µM*	22
Cc1cc(N=CC2=C(O)CC(C)(C)CC2=O)no1	1%	-7%	4%	5%	-1%	-20
O=C(Nc1cccc(C(F)(F)F)c1)c1ccc2nc(-c3ccco3)c(-c3ccco3)nc2c1	-25%	0.4µM*	49%	3%	?	19
CCCCN(c1ccccc1)c1ncnc2c1cnn2C	0%[10 µM]	8%[13.5 µM]	-5%[14.2 µM]	/	-11%	/
CC(=O)c1cc(C#N)c(SCC(=O)O)nc1C	-2%[10 µM]	1%	-9%	22%	-6%	?
CC1(C(=O)OCc2cc(=O)n3cc(Br)ccc3n2)CC1(Cl)Cl (stereo not given)	-21%	20µM*	1%	12%	/	/
O=C(O)c1ccccc1C(=O)NNc1ccc(Cl)cc1Cl	-21%	25µM*	4%	13%[9.22 µM]	/	/
O=c1c[n+](CC[n+]2cc(=O)o[nH]2)[nH]o1	12%[10 µM]	-1%[13.5 µM]	-3%[14.2 µM]	/	4%	/
NCCCCN	11%[1.9 µM]	6%	-8%	/	-8%	/
COc1ccc(CN(C)CC(=O)Nc2sc3c(c2C#N)CCC3)cc1OC	3%[10 µM]	14µM*	30%	-26%	/	/
SMILES	HTT ATP protect	ALDH1A1 block	GoLoco inh red	HTT aggregate	HPGD block	PNC inhibitor
COc1ccc(CC(=O)NCc2nnc(SCc3ccc([N+](=O)[O-])cc3)n2C)cc1	-3%	-5%	5%	7%	/	/
O=C(Nc1ccc(Cl)cc1)Nc1nnc(-c2ccncc2)s1	20%[10 µM]	5%	-1%	?	-8%	27
CN(C)C(=O)c1ccc(-c2nc(N(C)Cc3ccco3)c3ccccc3n2)cc1	-25%	?	4%	/	13µM*	/
Cc1ccc(C(=O)N2CCC3(CC2)Oc2ccc(F)cc2C(=O)C32CC(c3ccc(Cl)cc3)=NO2)s1 (stereo not given)	4%[10 µM]	/	3%	?	/	/
CCC(=O)c1ccc(N2CCCCCC2)c(F)c1	-7%	?	11%	-17%	16µM*	24
Cn1c(=O)c2c(SCC(=O)N3CCC(Cc4ccccc4)CC3)nc(C3CC3)nc2n(C)c1=O	4%	/	/	/	/	/
O=C(NCC1CCCO1)C1CCN(S(=O)(=O)Cc2ccccc2)CC1 (stereo not given)	-5%[10 µM]	10%	-2%	-5%	2%	-108*
O=S(=O)(c1ccc2ccccc2c1)N1CCC(c2nc(-c3ccncc3)no2)CC1	16%[10 µM]	-6%	-8%	-31%	-14%	-100*
Cc1ccccc1-c1noc(-c2ccccc2C(=O)NCC2CCCO2)n1 (stereo not given)	-9%[10 µM]	/	11%	-7%[9.22 µM]	/	/
CSc1cccc(NC(=S)N(CCN(C)C)C(C)c2ccncc2)c1 (stereo not given)	10%[10 µM]	/	-17%	-5%[9.22 µM]	/	/
Cc1ccc(NC(=O)N2CCC(C(=O)NCc3ccccc3)CC2)cc1	-2%[10 µM]	-8%	-2%	-9%	-14%	296
CN(CCN1CCOCC1)Cc1nc(-c2ccccc2)no1	43%[10 µM]	-9%	9%	15%[9.22 µM]	/	/
Cn1ccnc1SCC(=O)Nc1cccc2ccccc12	-3%	0%	2%	27%	25µM*	?
O=C(COC(=O)C1CC(=O)N(Cc2ccco2)C1)c1ccc(OC(=O)c2ccco2)cc1 (stereo not given)	13%[10 µM]	1.6µM*	116%	3%	18µM*	-11
O=C(COc1ncnc2sccc12)Nc1ccc2c(c1)OCCO2	8%	-5%	9%	6%	-8%	-112*
CC1CCc2c(sc3nc(SCc4nc(-c5ccccc5)no4)n(C)c(=O)c23)C1 (stereo not given)	-8%	/	/	/	/	/
CCOC(=O)c1sc(NC(=O)c2ccncc2)c(C#N)c1C	/	3.2µM*	-3%	20µM*	14µM*	-4
C=CC[C@@](C(C)=O)(C(=O)OC)C(NC(=O)OC)c1ccccc1 (stereo not given in full)	-14%	-1%	-2%	/	-8%	/
Cc1ccc(CSCCNS(=O)(=O)c2ccc(C)cc2)cc1	32%[10 µM]	10µM*	-3%	16%	-8%	0
Cc1ccc(S(=O)(=O)OCCc2ccccc2)cc1	-26%	-3%	5%	/	-13%	/
